From PubChem BioAssay (NCATS)
“And” between values parts separate entries of the source, which are not always exact repeats. Identical values can stand only once. Inconclusive results are not listed. A call without a number means that no potency is given here. Some compounds were tested as several samples or in several runs, with calls that do not always agree. The source made the active and inactive calls. Unless noted, calls follow the shape of the full dose curve.

Key:
[1] = Cell Viability - SH-SY5Y (AID 544; active = well fitted curve in the direction sought with a large enough effect; an effect the other way counts as inactive or inconclusive;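 also: cells exposed to compound for 40 hours; nearly all actives have a fitted effect of over 55% in size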)
How it was run: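 Cytotoxicity measured via ATP-dependent luciferase luminescence (CellTiter-Glo) following 40 h, 37 °C exposure of 1500 SH-SY5Y cells per well. Concentration-response data were fitted with the standard Hill equation to give AC50.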

[2] = Cell Viability - Renal Proximal Tubule (AID 545; active = well fitted curve in the direction sought with a large enough effect; an effect the other way counts as inactive or inconclusive;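 also: cells exposed to compound for 40 hours; nearly all actives have a fitted effect of over 40% in size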)
How it was run: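 Viability taken as intracellular ATP (CellTiter-Glo luminescence) after 40 hr, 37 °C compound treatment of primary proximal tubule cells from rat kidney, 1000 cells/well; Hill-equation fits of qHTS concentration-response data gave AC50.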

[3] = Cell Viability - Mesenchymal (AID 546; active = well fitted curve in the direction sought with a large enough effect; an effect the other way counts as inactive or inconclusive;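 also: cells exposed to compound for 40 hours before reading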)
How it was run: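 CellTiter-Glo luminescence (intracellular ATP, 20 min room temperature) after 40 hr compound exposure at 37 °C of 1000 glomerulus-derived human kidney mesenchymal cells/well; AC50 values obtained by fitting qHTS concentration-response data to the Hill equation.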

[4] = target: Bile acid receptor (Homo sapiens) (UniProt Q96RI1); assay: qHTS assay for small molecule antagonists of farnesoid X receptor signaling (AID 588526); also: potency is read from the fitted curve at half-maximal effect
Chain of Bile acid receptor (Homo sapiens) (Q96RI1 whole entry, looked up): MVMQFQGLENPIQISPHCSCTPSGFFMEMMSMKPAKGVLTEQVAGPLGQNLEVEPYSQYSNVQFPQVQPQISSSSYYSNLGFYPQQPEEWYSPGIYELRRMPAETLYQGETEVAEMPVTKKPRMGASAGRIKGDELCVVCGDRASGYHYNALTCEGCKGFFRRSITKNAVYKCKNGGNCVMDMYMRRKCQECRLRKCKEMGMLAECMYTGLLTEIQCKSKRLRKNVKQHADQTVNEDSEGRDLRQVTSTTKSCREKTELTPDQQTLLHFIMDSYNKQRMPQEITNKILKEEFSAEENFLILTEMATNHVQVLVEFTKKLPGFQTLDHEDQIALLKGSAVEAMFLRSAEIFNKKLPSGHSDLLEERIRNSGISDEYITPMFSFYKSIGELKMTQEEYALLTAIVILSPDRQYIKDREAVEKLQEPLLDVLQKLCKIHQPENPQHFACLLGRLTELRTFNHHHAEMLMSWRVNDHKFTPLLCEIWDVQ
How it was run: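 Beta-lactamase reporter antagonist mode: HEK293T FXR-UAS-bla cells, titrated compound, CDCA stimulation, 16 h 37 C, CCF4 dye 2 h RT. Data normalized to CDCA 50 uM and DMSO; Hill-fit IC50.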

[5] = target: Glucocorticoid receptor (Homo sapiens) (UniProt P04150); assay: qHTS assay for small molecule agonists of glucocorticoid receptor signaling (AID 588532; active = well fitted curve in the direction sought with a large enough effect in the signal ratio, with a control signal flat; the % refers to the signal ratio); details: HeLa MMTV-bla, beta-lactamase ratio, agonist, 18 h; stronger effect = higher value; percent of dexamethasone control, DMSO zero
Chain of Glucocorticoid receptor (Homo sapiens) (P04150 whole entry, looked up): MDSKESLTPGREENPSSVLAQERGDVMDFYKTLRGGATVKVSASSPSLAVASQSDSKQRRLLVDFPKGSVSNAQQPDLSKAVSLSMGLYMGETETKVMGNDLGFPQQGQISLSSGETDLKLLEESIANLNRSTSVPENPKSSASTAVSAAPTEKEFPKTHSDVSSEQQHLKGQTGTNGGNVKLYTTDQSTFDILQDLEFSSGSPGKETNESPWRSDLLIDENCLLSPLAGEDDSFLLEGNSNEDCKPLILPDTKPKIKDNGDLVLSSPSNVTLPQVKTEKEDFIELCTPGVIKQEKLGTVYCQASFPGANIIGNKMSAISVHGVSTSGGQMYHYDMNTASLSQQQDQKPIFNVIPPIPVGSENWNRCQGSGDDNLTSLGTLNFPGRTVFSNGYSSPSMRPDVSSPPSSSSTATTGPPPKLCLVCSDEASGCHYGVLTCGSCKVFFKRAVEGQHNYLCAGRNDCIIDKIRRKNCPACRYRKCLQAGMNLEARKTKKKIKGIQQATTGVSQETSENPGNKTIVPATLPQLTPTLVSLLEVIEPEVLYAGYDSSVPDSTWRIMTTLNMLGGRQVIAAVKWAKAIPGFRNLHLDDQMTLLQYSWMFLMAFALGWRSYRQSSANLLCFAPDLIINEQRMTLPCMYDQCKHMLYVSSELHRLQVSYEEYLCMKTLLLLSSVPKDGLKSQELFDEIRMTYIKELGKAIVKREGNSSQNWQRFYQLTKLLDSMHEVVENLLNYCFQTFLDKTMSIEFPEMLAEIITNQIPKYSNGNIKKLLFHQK
How it was run: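 Using MMTV-bla HeLa cells in medium with 1% stripped FBS and 25 mM HEPES, compounds were titrated and incubated overnight-length (18 h). Beta-lactamase cleavage of CCF4 was quantified by dual-emission fluorescence.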

[6] = target: Glucocorticoid receptor (Homo sapiens) (UniProt P04150); assay: qHTS assay for small molecule antagonists of glucocorticoid receptor signaling (AID 588533; active = well fitted inhibition curve with a large enough effect in the signal ratio, with a control signal flat, not every such curve was filed as active; the % refers to the signal ratio;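 also: cells stimulated with 2 nM dexamethasone as agonist; potency is read from the fitted curve at half-maximal effect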)
How it was run: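 Antagonist-mode qHTS: compound titrations added to GRE-bla HeLa cells, then dexamethasone 2 nM final; 18 h, 37 C. CCF4 FRET fluorescence normalized to dexamethasone and DMSO; IC50 from Hill fit.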

[7] = qHTS assay for small molecule antagonists of peroxisome proliferator-activated receptor delta signaling (AID 588535; active = well fitted inhibition curve with a large enough effect in the signal ratio, with a control signal flat, not every such curve was filed as active; the % refers to the signal ratio;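 as to max response: cells co-treated with a PPAR-delta agonist as stimulator during compound exposure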); details: HEK293T PPARd-UAS-bla, beta-lactamase FRET ratio, 18 h; 460 nm channel
How it was run: (§1)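 Titrations were run on PPAR-delta-UAS-bla HEK293T cells in charcoal/dextran-stripped serum, incubated 18 h at 37 C. CCF4 fluorescence (460/530 nm) after 2 h RT; Hill equation yields IC50 and maximal response.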

[8] = target: Peroxisome proliferator-activated receptor delta (Homo sapiens) (UniProt Q03181); assay: as above
Chain of Peroxisome proliferator-activated receptor delta (Homo sapiens) (Q03181 whole entry, looked up): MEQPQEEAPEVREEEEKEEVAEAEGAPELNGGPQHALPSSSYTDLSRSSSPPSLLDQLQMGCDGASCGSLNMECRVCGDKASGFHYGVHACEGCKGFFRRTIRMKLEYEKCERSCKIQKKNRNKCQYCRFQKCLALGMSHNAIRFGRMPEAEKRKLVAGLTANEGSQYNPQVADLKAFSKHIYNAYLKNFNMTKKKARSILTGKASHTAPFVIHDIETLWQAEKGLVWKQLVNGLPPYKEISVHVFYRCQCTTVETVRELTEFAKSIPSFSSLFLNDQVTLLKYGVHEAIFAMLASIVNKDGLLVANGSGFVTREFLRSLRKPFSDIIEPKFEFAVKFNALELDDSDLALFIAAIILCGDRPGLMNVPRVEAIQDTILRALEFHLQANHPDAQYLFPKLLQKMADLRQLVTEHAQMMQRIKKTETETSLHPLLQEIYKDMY
How it was run: as §1

[9] = target: Vitamin D3 receptor (Homo sapiens) (UniProt P11473); assay: qHTS assay for small molecule antagonists of vitamin D receptor signaling (AID 588541);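 also: receptor activated by calcitriol during compound treatment; series mostly up to about 77 µM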
Chain of Vitamin D3 receptor (Homo sapiens) (P11473 whole entry, looked up): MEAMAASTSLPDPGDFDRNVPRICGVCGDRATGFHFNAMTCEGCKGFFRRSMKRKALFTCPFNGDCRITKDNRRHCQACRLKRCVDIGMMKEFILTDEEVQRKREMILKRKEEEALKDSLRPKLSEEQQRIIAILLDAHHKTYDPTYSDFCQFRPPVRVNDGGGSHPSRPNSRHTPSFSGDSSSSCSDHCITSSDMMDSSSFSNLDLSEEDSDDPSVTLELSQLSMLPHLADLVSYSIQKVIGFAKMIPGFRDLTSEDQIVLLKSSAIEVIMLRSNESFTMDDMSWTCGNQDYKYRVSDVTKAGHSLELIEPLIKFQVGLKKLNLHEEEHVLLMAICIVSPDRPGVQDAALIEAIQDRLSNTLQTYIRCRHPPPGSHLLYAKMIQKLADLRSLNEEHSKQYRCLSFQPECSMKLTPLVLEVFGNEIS
How it was run: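 Antagonist-mode beta-lactamase reporter assay: HEK293T VDR-UAS-bla cells were exposed to titrated compound alongside 1-alpha,25-dihydroxyvitamin D3 at 3 nM final for 16 h. Values were normalized to the 50 nM agonist control and DMSO basal, with IC50 and efficacy from Hill equation fits.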

[10] = target: Vitamin D3 receptor (Homo sapiens) (UniProt P11473); assay: qHTS assay for small molecule agonists of vitamin D receptor signaling (AID 588543)
How it was run: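 Agonist-mode beta-lactamase reporter: HEK293T VDR-UAS-bla cells in charcoal-stripped 2% FBS, compound series 16 h 37 C, CCF4 2 h RT. EC50 from Hill fit, scaled against DMSO and 50 nM calcitriol control.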

[11] = qHTS assay for small molecule agonists of retinoid X receptor alpha signaling (AID 588544); details: HEK293T RXRa-UAS-bla, beta-lactamase reporter, 18 h; 530 nm emission
[12] = target: Retinoic acid receptor RXR-alpha (Homo sapiens) (UniProt P19793); assay: as above
Chain of Retinoic acid receptor RXR-alpha (Homo sapiens) (P19793 whole entry, looked up): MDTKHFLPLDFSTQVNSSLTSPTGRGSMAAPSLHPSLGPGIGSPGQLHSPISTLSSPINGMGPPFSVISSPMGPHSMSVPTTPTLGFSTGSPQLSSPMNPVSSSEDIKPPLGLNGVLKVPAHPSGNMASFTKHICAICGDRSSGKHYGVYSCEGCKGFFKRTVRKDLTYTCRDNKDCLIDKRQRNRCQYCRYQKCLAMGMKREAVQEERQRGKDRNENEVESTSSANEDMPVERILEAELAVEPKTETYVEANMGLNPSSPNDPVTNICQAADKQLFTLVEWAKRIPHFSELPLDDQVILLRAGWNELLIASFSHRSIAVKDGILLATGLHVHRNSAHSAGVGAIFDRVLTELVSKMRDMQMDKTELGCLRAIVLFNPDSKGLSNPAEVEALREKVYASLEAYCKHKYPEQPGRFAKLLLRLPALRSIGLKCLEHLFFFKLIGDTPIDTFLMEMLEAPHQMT

[13] = target: Thyroid hormone receptor beta (Homo sapiens) (UniProt P10828); assay: qHTS assay for small molecule agonists of thyroid hormone receptor beta signaling (AID 588545)
Chain of Thyroid hormone receptor beta (Homo sapiens) (P10828 whole entry, looked up): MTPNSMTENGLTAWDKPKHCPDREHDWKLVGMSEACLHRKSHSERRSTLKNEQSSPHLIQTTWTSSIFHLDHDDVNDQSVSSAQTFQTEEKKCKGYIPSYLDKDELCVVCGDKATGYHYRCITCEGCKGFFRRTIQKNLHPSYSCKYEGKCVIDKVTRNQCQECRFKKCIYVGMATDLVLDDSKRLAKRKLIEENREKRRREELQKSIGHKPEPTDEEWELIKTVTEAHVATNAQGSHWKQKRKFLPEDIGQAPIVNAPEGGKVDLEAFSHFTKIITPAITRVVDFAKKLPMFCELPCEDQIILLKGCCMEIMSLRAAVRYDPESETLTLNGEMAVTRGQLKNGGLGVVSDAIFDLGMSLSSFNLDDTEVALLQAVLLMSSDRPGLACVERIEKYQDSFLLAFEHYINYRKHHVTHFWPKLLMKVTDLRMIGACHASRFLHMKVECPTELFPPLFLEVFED
How it was run: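 TR-UAS-bla-GripTite HEK 293 cells in medium with 2% charcoal/dextran FBS, 0.1 mM NEAA and 1 mM sodium pyruvate were treated with titrated compounds for 18 hrs at 37 C. Beta-lactamase reporter was read with CCF4 dye (ex 405, em 460/530 nm); EC50 from Hill fits.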

[14] = target: Voltage-gated inwardly rectifying potassium channel KCNH2 (Homo sapiens) (UniProt Q12809); assay: qHTS Assay for Small Molecule Inhibitors of the Human hERG Channel Activity (AID 588834; active = well fitted curve in the direction sought with a large enough effect; an effect the other way counts as inactive or inconclusive;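 also: top concentration of the series differs between compounds; lower thallium flux fluorescence means stronger hERG block; nearly all actives have a fitted effect of over 50% in size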)
Chain of Voltage-gated inwardly rectifying potassium channel KCNH2 (Homo sapiens) (Q12809 whole entry, looked up): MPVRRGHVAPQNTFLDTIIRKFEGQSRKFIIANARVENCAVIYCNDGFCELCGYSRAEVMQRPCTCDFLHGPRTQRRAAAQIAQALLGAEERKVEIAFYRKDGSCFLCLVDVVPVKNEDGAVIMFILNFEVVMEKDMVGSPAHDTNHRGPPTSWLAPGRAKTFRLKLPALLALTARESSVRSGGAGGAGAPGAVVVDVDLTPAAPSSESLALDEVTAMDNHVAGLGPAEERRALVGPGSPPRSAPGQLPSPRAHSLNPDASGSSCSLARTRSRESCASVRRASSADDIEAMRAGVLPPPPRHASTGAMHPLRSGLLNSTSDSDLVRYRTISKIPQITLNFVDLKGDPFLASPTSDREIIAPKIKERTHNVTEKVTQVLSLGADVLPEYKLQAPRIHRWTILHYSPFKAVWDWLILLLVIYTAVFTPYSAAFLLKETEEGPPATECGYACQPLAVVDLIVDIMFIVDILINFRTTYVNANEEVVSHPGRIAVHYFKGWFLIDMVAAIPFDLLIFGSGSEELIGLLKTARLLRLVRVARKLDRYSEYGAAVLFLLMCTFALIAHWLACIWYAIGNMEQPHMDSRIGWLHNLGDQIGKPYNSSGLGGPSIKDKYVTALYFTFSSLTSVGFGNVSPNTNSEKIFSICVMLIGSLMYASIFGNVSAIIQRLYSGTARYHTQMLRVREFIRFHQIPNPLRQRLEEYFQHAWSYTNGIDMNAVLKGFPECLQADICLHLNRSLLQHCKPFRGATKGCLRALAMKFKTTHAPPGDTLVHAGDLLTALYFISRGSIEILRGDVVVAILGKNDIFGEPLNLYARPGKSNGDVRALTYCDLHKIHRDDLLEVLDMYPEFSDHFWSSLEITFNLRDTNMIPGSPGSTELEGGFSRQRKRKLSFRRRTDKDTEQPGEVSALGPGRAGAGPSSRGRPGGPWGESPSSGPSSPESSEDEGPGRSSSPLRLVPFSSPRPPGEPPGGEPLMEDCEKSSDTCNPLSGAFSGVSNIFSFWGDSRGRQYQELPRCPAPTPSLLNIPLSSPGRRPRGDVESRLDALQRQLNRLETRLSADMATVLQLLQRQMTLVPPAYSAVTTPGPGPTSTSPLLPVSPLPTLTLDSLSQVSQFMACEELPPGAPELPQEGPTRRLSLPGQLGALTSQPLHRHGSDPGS
How it was run: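 hERG block measured as reduced thallium-dye (FluxOR) fluorescence after stimulation buffer addition, read over 2 min. Cells were hERG-BacMam-transduced U2OS exposed to compound ~10 min […]; concentration-response fitted with Hill equation for AC50.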

[15] = qHTS assay for small molecule agonists of the antioxidant response element (ARE) signaling pathway (AID 651741; active = well fitted activation curve with a large enough effect in the signal ratio; the % refers to the signal ratio; also: potency is read from the fitted curve at half-maximal effect); details: HepG2 ARE-bla reporter, beta-lactamase FRET ratio, 16 h
How it was run: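 Beta-lactamase reporter under ARE control in HepG2 cells, 2,000 per well, was induced by 16 h compound treatment at 37 C. Read-out was fluorescence from LiveBLAzer B/G FRET substrate after 2 h at room temperature.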

[16] = qHTS assay for small molecule activators of the p53 signaling pathway (AID 651743; active = well fitted activation curve with a large enough effect in the signal ratio, not every such curve was filed as active; the % refers to the signal ratio; also: potency is read from the fitted curve at half-maximal effect); details: HCT-116 p53RE-bla, beta-lactamase FRET ratio, 16 h; activation: stronger effect = higher value
How it was run: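 After 16 hours compound treatment at 37 C, HCT-116 cells stably expressing p53RE-driven beta-lactamase were loaded with LiveBLAzer B/G FRET substrate for 2 hours at room temperature. Fluorescence intensity served as the p53 activation read-out.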

[17] = qHTS assay for small molecule activators of the nuclear factor-kappa B (NF-kB) signaling pathway (AID 651749; active = well fitted activation curve with a large enough effect in the signal ratio; the % refers to the signal ratio; also: series mostly up to about 77 µM); details: NF-kB-bla ME-180 cells, beta-lactamase FRET ratio, 16 h; stronger effect = higher value
How it was run: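 Activation measured after 16 hr compound treatment at 37C, 5% CO2, of 2,000 ME-180 cells/well stably expressing an NF-kB response element–driven beta-lactamase reporter, via FRET-disruption fluorescence.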

[18] = qHTS assay for small molecule disruptors of the mitochondrial membrane potential - 1 hr assay (AID 651754); also: potency is read from the fitted curve at half-maximal effect; nearly all actives have a fitted effect of over 35% in size
How it was run: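 Mitochondrial potential in living HepG2 cells after 1 hr compound treatment at 37C was read with Mito-MPS dye added for a further 30 min. Red aggregate and green monomer fluorescence were measured; loss of potential leaves dye as cytoplasmic monomers.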

[19] = target: Tumor necrosis factor (Homo sapiens) (UniProt P01375); assay: qHTS assay to identify small molecules that stimulate Tumor Necrosis Factor-alpha (TNF-alpha) secretion (AID 651757; active = well fitted curve in the direction sought with a large enough effect in the signal ratio; the % refers to the signal ratio)
Chain of Tumor necrosis factor (Homo sapiens) (P01375 whole entry, looked up): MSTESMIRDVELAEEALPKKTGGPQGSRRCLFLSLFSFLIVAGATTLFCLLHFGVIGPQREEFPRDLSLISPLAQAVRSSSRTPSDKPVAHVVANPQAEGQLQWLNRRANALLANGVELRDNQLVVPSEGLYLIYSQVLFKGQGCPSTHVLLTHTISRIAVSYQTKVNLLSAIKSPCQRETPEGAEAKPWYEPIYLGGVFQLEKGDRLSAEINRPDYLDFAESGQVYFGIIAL
How it was run: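 Secreted TNF-alpha quantified by TR-FRET sandwich of two labeled anti-TNF-alpha antibodies, incubated 3 hr at room temperature. Preceded by 17 hr, 37 C compound treatment of THP-1 cells at 3000 cells/well.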

[20] = target: Nuclear receptor subfamily 1 group I member 2 (Rattus norvegicus) (UniProt Q9R1A7); assay: qHTS assay for small molecule activators of the rat pregnane X receptor (rPXR) signaling pathway (AID 651751; call rule not given here); details: rPXR reporter cells, luciferase (One-Glo), 24 h
Chain of Nuclear receptor subfamily 1 group I member 2 (Rattus norvegicus) (Q9R1A7 whole entry, looked up): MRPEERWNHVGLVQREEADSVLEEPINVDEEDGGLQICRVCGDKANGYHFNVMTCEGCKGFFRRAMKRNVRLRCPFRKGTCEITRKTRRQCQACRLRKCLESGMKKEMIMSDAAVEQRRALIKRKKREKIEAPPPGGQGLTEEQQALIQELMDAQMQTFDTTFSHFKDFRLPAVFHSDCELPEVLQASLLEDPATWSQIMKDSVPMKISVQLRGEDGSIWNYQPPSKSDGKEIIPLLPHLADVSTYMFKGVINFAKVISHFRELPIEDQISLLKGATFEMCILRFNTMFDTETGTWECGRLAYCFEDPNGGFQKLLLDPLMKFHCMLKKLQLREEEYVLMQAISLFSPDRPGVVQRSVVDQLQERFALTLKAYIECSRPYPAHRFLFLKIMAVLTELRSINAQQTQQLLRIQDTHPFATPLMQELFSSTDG

With `CC(C)(c1cc(Br)c(O)c(Br)c1)c1cc(Br)c(O)c(Br)c1` the outcome [1] was “inactive”, the outcome [2] was “inactive” and the outcome [3] was “inactive”. For the same compound, the Potency [4] was 28.2 µM (active) and inactive, the activation [5] was -10.8% (inactive) and 25.4% (inactive) and -11.2% (inactive) and the Potency [6] was 44.7 µM (active). For the same compound, the max response [7] was -3.55% and -29% and 5.87%, the outcome [8] was “inactive” and the outcome [9] was “inactive”. For the same compound, the outcome [10] was “inactive”, the max response [11] was 4.03% and -9.48% and 2.35% and the outcome [12] was “inactive”. The outcome [13] was “inactive”, the Potency [14] was “inactive” and the Potency [15] was 29.8 µM (active) and 23.7 µM (active) and 48.6 µM (active). For the same compound, the Potency [16] was 28.2 µM (active), the activation [17] was 2.39% (inactive) and 3.54% (inactive) and 2.16% (inactive) and the Potency [18] was 18.8 µM (active). For the same compound, the Potency [19] was “inactive” and the max response [20] was 4.59% (inactive) and 7.9% (inactive) and 1.02% (inactive).
